In the library only some 3% were active in any assay of this set; here they are far more common.
SENP8 block-1 = SENP8 protease inhibition. 330,000 tested, 1.2% active. Q96LD8. inhibition, % at 10 µM. purified SENP8, Z-RLRGG-aminoluciferin cleavage, luminescence. AID 2540; in the data active = inhibition above about 50%
PPC-1+TRAIL kill = compounds killing PPC-1 cancer cells with TRAIL present (potentiator screen, no TRAIL-free arm); PPC-1 cells + TRAIL, ATPLite viability luminescence; cell killing (% activity), % at 4 µM or 5 µM; 220,000 tested, 0.41% active; AID 1443;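 active = cell killing above 50% in the first pass at 4 µM, then a duplicate retest at 5 µM averaging 50% or more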
SENP6 block = inhibitors of human SENP6 protease. Q9GZR1. Recombinant SENP6 catalytic domain, aminoluciferin luminescence. inhibition, % at 10 µM. 330,000 tested, 1.8% active. AID 2599;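 active = inhibition above about 50% at the single tested dose, limit read from the data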
TRAIL sens C8 = sensitizes caspase-8 expressing cells to TRAIL; 360,000 tested, 1% active; AID 624354; inhibition (viability loss, TRAIL sensitization), % at 10 µM; NB7+C8 cells + TRAIL, ATPlite viability luminescence;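 active = compounds causing at least 50% loss of cell viability in the single-dose screen, relative to plate controls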
SENP8 block-2 = inhibitors of human SENP8 protease; recombinant SENP8, Nedd8 substrate fluorescence; 360,000 tested, 0.64% active; Q96LD8; inhibition, % at 20 µM; in the data active = inhibition mostly above about 40%, no sharp cut-off; inactive = mostly below about 27%
SENP7 block = inhibitors of human SENP7 protease | Q9BQF6 | recombinant SENP7, Z-RLRGG-aminoluciferin luminescence, 40 min | inhibition, % at 5 µM | 330,000 tested, 1.5% active | AID 434973;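 active = inhibition above about 50% at the single test dose, limit read from the data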
Target sequence (Q9BQF6 706-1050 limits assumed): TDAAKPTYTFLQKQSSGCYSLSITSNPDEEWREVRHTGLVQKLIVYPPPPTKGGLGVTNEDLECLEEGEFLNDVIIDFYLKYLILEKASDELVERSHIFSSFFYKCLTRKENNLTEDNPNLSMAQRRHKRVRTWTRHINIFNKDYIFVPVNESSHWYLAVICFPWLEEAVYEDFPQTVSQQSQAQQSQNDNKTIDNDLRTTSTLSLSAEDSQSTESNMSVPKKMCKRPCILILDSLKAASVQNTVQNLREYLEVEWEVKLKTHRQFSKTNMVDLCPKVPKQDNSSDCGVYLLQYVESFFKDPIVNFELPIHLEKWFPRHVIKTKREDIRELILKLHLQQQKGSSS
SENP8 conf = human SENP8 inhibition, confirmed; Recombinant SENP8, Z-RLRGG-aminoluciferin luminescence, 60 min; AID 488912; 6,200 tested, 40% active; shares compounds with SENP7 block; inhibition, % at 12.5 µM;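 active = mean inhibition across replicates above about 50%, limit read from the data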
SENP6 conf = confirmation of human SENP6 protease inhibitors; shares compounds with SENP7 block; recombinant SENP6, Z-RLRGG-aminoluciferin luminescence; inhibition, % at 12.5 µM; 6,200 tested, 58% active
SENP7 conf = confirmation of human SENP7 protease inhibitors | inhibition, % at 12.5 µM | recombinant SENP7, Z-RLRGG-aminoluciferin luminescence, 40 min | 6,200 tested, 69% active | shares compounds with SENP7 block
Casp3 select = selectivity test for SENP inhibitors: human caspase-3 inhibition; 6,200 tested, 60% active; shares compounds with SENP7 block; inhibition, % at 12.5 µM; purified caspase-3, Z-DEVD-aminoluciferin luminescence, 60 min;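 active = mean inhibition above about 50%, limit read from the data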
Target sequence (P42574 28-227 limits assumed): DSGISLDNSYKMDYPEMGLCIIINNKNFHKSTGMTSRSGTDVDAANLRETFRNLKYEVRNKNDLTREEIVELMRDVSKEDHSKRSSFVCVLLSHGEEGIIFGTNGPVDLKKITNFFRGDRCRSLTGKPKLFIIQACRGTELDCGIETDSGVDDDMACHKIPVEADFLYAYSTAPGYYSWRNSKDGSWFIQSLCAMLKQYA
Luc interf = counter-screen for SENP inhibitors: luminescence interference | shares compounds with SENP7 block | inhibition, % at 12.5 µM | AID 488919 | Pre-incubated SENP8/Z-RLRGG-aminoluciferin, luciferase luminescence interference | 6,200 tested, 39% active;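 active = mean inhibition above about 50% when retested at one dose, limit read from the data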
Hits are given with their value; 0 = inactive; - = no result shown.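 Rule for the calls, unless noted: active = mean inhibition above about 50% in the one-dose retest (limit read from the data); inactive = the rest.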

SMILES	SENP8 block-1	PPC-1+TRAIL kill	SENP6 block	TRAIL sens C8	SENP8 block-2	SENP7 block	SENP8 conf	SENP6 conf	SENP7 conf	Casp3 select	Luc interf
CN1CCN(C(=O)c2ccc(Cc3cn(C)c4ccccc34)nc2)CC1	-	-	-	0	0	-	-	-	-	-	-
COc1cc(NC(=O)CN2CCN(S(=O)(=O)/C=C/c3ccccc3)CC2)cc(OC)c1OC	0	-	0	0	0	0	-	-	-	-	-
COc1ccc(S(=O)(=O)N2CCCCC2)cc1NC(=O)CN(Cc1ccco1)Cc1ccco1	0	-	0	0	0	0	-	-	-	-	-
COc1ccc2occ(C(=O)c3cccs3)c2c1	0	0	68.6	0	0	52.4	55.6	57.8	84.3	51.6	62.0
N#Cc1c(N2CCCC2)nc(N)c2c(N)nc(N3CCCC3)cc12	97	0	97	0	0	97	98	98	97	97	0
Cc1ccc2occ(/C=C/C(=O)O)c(=O)c2c1	0	0	74	0	0	0	64	58	86	58	61
CCn1cnc2c(Nc3cc(F)cc(F)c3)nc(C#N)nc21	0	-	0	0	0	0	-	-	-	-	-
COc1cc(C(=O)Nc2scc(-c3ccc(C)cc3)c2C(=O)O)cc(OC)c1OC	0	-	0	0	0	0	-	-	-	-	-
COc1cccc(C(=O)Nc2ccc3nc4n(c(=O)c3c2)CCCC4)c1	0	-	52.9	0	0	0	0	0	70.9	72.8	0
Cc1ccc(OC(C)C(=O)Nc2ncc(Cl)cc2Cl)c([N+](=O)[O-])n1 (centres undefined)	0	-	0	0	0	0	-	-	-	-	-
Cc1ccccc1OCc1nc2ccccc2n1C	79	-	0	0	0	72	0	80	96	86	82
O=C(Nc1ccc(Cl)cc1)Nc1cccc(C(=O)O)c1	94.9	0	94.9	64.9	0	96.8	98.8	99.2	103.5	86.7	98.2
O=C(Nc1c[nH]c(=O)[nH]c1=O)c1cccc(F)c1	62	-	0	0	0	0	0	0	0	0	0
Cc1c(N=Cc2c(O)n(C)c(=O)c3ccccc23)c(=O)n(-c2ccccc2)n1C	0	0	52.3	0	0	0	0	0	0	0	0
C=CCOc1cccc(/C=N/NC(=O)CC(=O)NC2CCCCC2)c1	0	-	0	0	0	0	-	-	-	-	-
O=C(Nc1ccccc1C(=O)O)c1cccc(F)c1	51	-	75	0	0	0	75	70	92	87	75
COc1cccc(/C=C/C(=O)N2CCN(S(=O)(=O)c3ccccc3)CC2)c1	-	-	-	0	0	-	-	-	-	-	-
CC(=O)c1sc(NC(=O)c2ccccc2F)nc1C	83.3	0	82.9	0	0	87.1	86.4	84.2	97.4	93.3	85.2
CCCCc1ccc(NC(=O)N2CCNC(=O)C2CC(=O)Nc2ccsc2C(=O)OC)cc1 (centres undefined)	0	0	0	0	0	0	-	-	-	-	-
O=S(=O)(Nc1cccc(-c2ccc3nncn3n2)c1)c1cc(F)ccc1F	0	-	0	0	0	0	-	-	-	-	-
O=C(CN1C(=O)NC2(CCCCC2)C1=O)N1CCN(S(=O)(=O)c2cccc([N+](=O)[O-])c2)CC1	0	-	0	0	0	0	-	-	-	-	-
COc1cccc(NC(=O)c2csc3c2CCCC3)c1	54	0	68	0	0	62	59	59	87	0	0
Cc1cc(NC(=O)c2ccco2)sc1C	68	-	83	0	0	76	0	60	86	81	67
COC(=O)/C=C1\OCc2ccccc21	-	-	-	0	0	-	-	-	-	-	-
Nc1c(C(=O)Nc2ccc3c(c2)OCCO3)nnn1Cc1cccc(Br)c1	0	-	68	0	0	58	0	0	85	0	66
SMILES	SENP8 block-1	PPC-1+TRAIL kill	SENP6 block	TRAIL sens C8	SENP8 block-2	SENP7 block	SENP8 conf	SENP6 conf	SENP7 conf	Casp3 select	Luc interf
CC(=O)c1nn(-c2ccc(Cl)cc2)cc1C(=O)c1ccccc1	0	-	0	0	0	0	-	-	-	-	-
COc1cc(/C=C(/C#N)c2nc3ccccc3[nH]2)ccc1OC(=O)c1ccco1	78	0	84	0	0	70	52	70	99	84	0
Cc1ccc(C(=O)Nc2cccc(C(=O)O)c2)cc1S(=O)(=O)N1CCCCC1	88	0	93	0	0	94	96	96	102	83	79
Cc1nc(NC(=O)c2cccs2)ccc1Br	69.8	0	0	0	0	80.6	81.9	81.5	95.1	80.2	69.5
COc1cccc(C(=O)NCCC(=O)NCc2cc(=O)n(C)c(=O)n2C)c1	0	-	0	0	0	0	-	-	-	-	-
COc1cc(C2=NOC(C(=O)Nc3cc(C)on3)C2)cc(OC)c1OC (centres undefined)	0	0	0	0	0	0	-	-	-	-	-
O=C(Nc1ccc(-c2cn3ccccc3n2)cc1)c1ccc(Cl)cc1	0	0	0	0	0	0	-	-	-	-	-
COc1ccccc1CNC(=O)COc1ccccc1C(=O)c1cnn(-c2ccccc2)c1	0	-	51	0	0	0	0	0	61	0	0
CC(C)c1nc2oc3c(N(C)CCO)ncnc3c2c2c1CCC2	0	0	0	0	0	0	-	-	-	-	-
Oc1ccc(N=Nc2ccc(Br)cc2)c(O)c1	95.6	0	98.8	0	0	88.6	92.9	92.9	98.3	71.7	82.1
CNC(=O)c1csc(-c2cccs2)n1	0	0	0	0	0	0	-	-	-	-	-
COc1cc(/C=C(/C#N)c2nc3ccccc3c(=O)[nH]2)ccc1O	84	0	94	0	0	87	0	0	0	62	0
COc1ccc(C(O)c2ncc(-c3ccccc3F)[nH]2)cc1 (centres undefined)	-	-	-	0	0	-	-	-	-	-	-
CCOc1ccc(CNc2nc3ccccc3n2C)cc1	56	-	84	0	0	69	0	59	88	86	72
COc1ccc(-c2noc(-c3ccc(Cl)cc3)n2)cc1	0	0	0	-	-	0	-	-	-	-	-
COc1ccc(/C=C/c2noc(-c3ccccc3O)n2)cc1	88	0	89	0	0	88	57	0	62	53	0
CCCCCC(=O)Nc1ccc(C(=O)COC(=O)c2ccccn2)cc1	0	-	0	0	0	0	-	-	-	-	-
O=C(N/N=C/c1ccc2c(c1)OCO2)c1ccc2c(c1)OCO2	0	-	0	0	0	0	-	-	-	-	-
O=C(O)c1cc(N/N=C/c2ccc(OCc3ccccc3)cc2)ccc1Cl	72.2	0	56.2	0	0	0	60.1	53.9	74.1	0	69.0
CN(CC(=O)Nc1cccc(F)c1)CC(=O)N1CCCCC1	0	-	0	0	0	0	-	-	-	-	-
COc1ccc(-c2cc3ccc(OC)cc3cn2)cc1	0	-	68	77	0	84	0	0	59	0	0
